# Assay results as given in ChEMBL document CHEMBL1157539, “Thousands of chemical starting points for antimalarial lead identification” (Nature, 2010).
# Tests used:
# Format in all cases: functional
# [1] = test system: Plasmodium falciparum; assay: GSK_TCMDC: Inhibition of Plasmodium falciparum 3D7 in whole red blood cells, using parasite LDH activity as an index of growth. Test compounds present at 2uM
# [2] = test system: Plasmodium falciparum; assay: GSK_TCMDC: Inhibition of Plasmodium falciparum Dd2 in whole red blood cells, using parasite LDH activity as an index of growth. Test compounds present at 2uM
# [3] = test system: HepG2; assay: GSK_TCMDC: Percent inhibition of human HepG2 cell line. Test compounds present at 10uM.
SMILES,Inhibition [1] [%],Inhibition [2] [%],Inhibition [3] [%]
CC(C)=CCc1c(-c2ccc(O)cc2O)oc2c3c(cc(O)c2c1=O)OC(C)(C)C=C3 [MORUSIN],89,8,1
COc1ccc(N2CCN(c3nc(N)c4cc(OC)c(OC)cc4n3)CC2C)cc1.Cl (stereo not given),95,0,8
COc1cccc([C@@H](CC(=O)Nc2cc(C(F)(F)F)ccc2OC)Nc2ccc(C#N)c3ccccc23)c1,96,53,19
Clc1ccc(Nc2nc3nonc3nc2Nc2ccc(Cl)c(Cl)c2)cc1,99,92,75
Cc1cc(F)ccc1[C@H]1CNCCN1C(=O)N(C)C(C)(C)c1cc(C(F)(F)F)cc(C(F)(F)F)c1.Cl,100,100,24
CC(C)Sc1nncc(-c2cnnc(SC(C)C)n2)n1,100,100,0
O=C(O)C(F)(F)F.O=C1CCCN1CCCNCc1cccc(-c2ccc(-c3nc4ccccc4[nH]3)s2)c1,97,0,0
COC(=O)c1cc(OC)c(OC)cc1NC(=O)NC12CC3CC(CC(C3)C1)C2,94,3,6
C=CCOc1ccc(C2C(C(=O)OC)=C(C)NC3=C2C(=O)c2ccccc23)cc1OC (stereo not given),82,65,0
COc1ccc2c(c1)CCN(CCN1CCC(CNC(=O)c3ccc(-c4ccc(C#N)cc4)cc3)CC1)C2,100,51,40
COc1ccc(Nc2ncc3c(-c4cccc(NC(=O)Cc5ccc(F)cc5)c4)c[nH]c3n2)cc1OC,100,90,21
CCOC(=O)N1CCN(C(=O)Nc2ccc(Cl)cc2)CC1,92,0,4
Cc1cc(C(=O)NC2CCN(Cc3ccccc3)CC2)ccc1-c1nc2cc(Cl)c(Cl)cc2[nH]1,96,32,7
O=C(NCCCCCN1CCC(c2c[nH]c3ccccc23)CC1)Nc1cccc(Cl)c1,86,0,36
O=C(N[C@H](CC1CCCCC1)C(=O)NC1CCCc2ccccc21)c1ccc(O)c(-c2cccc([N+](=O)[O-])c2)c1 (stereo not given in full),99,98,0
Nc1ccc(-c2cnc3[nH]cc(-c4ccc(C(=O)O)cc4)c3c2)cn1.O=C(O)C(F)(F)F,97,99,48
COC(=O)c1ccc(OCC(C)NCC(O)c2cccc(C(F)(F)F)c2)cc1.O=C(O)/C=C/C(=O)O (stereo not given),94,81,6
Cl.FC(F)(F)c1ccc2c(NCCc3ccccc3)ccnc2c1,87,9,14
CCCCCCNCc1c(O)ccc2c(CNCCCCCC)c(O)ccc12.Cl,100,100,22
CCC1CN(CCCn2c3ccccc3c3ccccc32)C(CC)CN1.Cl (stereo not given),89,0,69

SMILES,Inhibition [1] [%],Inhibition [2] [%],Inhibition [3] [%]
COc1ccc(C(=O)CCc2ccc(O)cc2)cc1,96,90,0
CCOCn1c(-c2ccccc2)cc2c3c(N)nc(N)nc3ccc21,91,66,62
CCCN(CCC)C(C)CCC(C)Nc1c2ccc(Cl)cc2nc2ccc(OC)cc12.Cl (stereo not given),100,99,41
CC(CCc1ccccc1)NCC(O)c1ccc2c3c(cccc13)S(=O)(=O)N2C.Cl (stereo not given),99,99,16
CCCCCN1C(=O)N(c2ccc(Cl)c(Cl)c2)C(N(O)C(=O)Nc2ccc(Cl)c(Cl)c2)C1(C)C (stereo not given),94,99,0
Cc1noc(C)c1-c1cccc(CNCc2cccc(-c3cccc(-c4nc5cc(F)ccc5[nH]4)c3)c2)c1.O=C(O)C(F)(F)F,100,73,18
COc1ccc(OCCON)cc1.Cl,98,0,0
N=C(N)NN=Cc1c[nH]c2ccc(-c3ccccc3)cc12.O=C(O)/C=C\C(=O)O,84,61,15
O=C(C1CCN(C(c2ccccc2)c2ccc(Cl)c(Cl)c2)CC1)N1CC=CC1 (stereo not given),89,84,1
CCCc1cc(Cc2cnc(N)nc2N)cc(CCC)c1O.Cl,96,5,64
COc1cc2nc(Nc3ccc(N4CCOCC4)cc3)nc(N)c2cc1OC.Cl,95,10,8
CC1CCCCC1N(C)C1CCN(CCCNC(=O)C=Cc2ccccc2Cl)CC1 (stereo not given),100,14,30
COCCN1CCC(CNCC(C)(C)c2nc(-c3ccc(Cl)c(O)c3)c(-c3ccncc3)[nH]2)CC1.Cl,100,2,0
CC(=O)Nc1ncc(C(=O)Nc2cccc(-c3ccc(-c4nc5cc(C(F)(F)F)ccc5[nH]4)s3)c2)s1,100,99,90
Cc1cc(N/N=C/c2cccc([N+](=O)[O-])c2)c2ccc(C(F)(F)F)cc2n1,100,51,2
CCCCN(CCCC)CCCN(CCCN(CCCC)CCCC)c1cc(C)nc(Nc2ccc3cc(Br)ccc3c2)n1.Cl,100,99,52
N#Cc1ccc(CN2CCC(Oc3ccc(NC(=O)c4ccco4)cc3Cl)CC2)cc1.O=C(O)C(F)(F)F,95,96,7
CCCN(CCC)c1nn2c(=O)c(C(=O)N3CCN(Cc4ccccc4)CC3)cnc2s1,84,89,0
O=C(CC(=O)C(F)(F)F)c1ccc2c(c1)OCO2,96,0,44
Cc1c(C(=O)Nc2cc(Sc3ccc(F)cc3)cc([N+](=O)[O-])c2)sc2ncn(Cc3cccc(F)c3)c(=O)c12,100,53,0

SMILES,Inhibition [1] [%],Inhibition [2] [%],Inhibition [3] [%]
COc1ccc(Cl)c(CC2c3cc(O)c(Cl)cc3CCN2C)c1.Cl (stereo not given),98,72,9
O=C(c1ccccc1)N1COCC(CCN2CCC(N3CCCC3)CC2)(c2ccc(Cl)c(Cl)c2)C1 (stereo not given),83,9,18
Cl.c1ccc(-c2cc(NCCNc3cc(-c4ccccc4)nc4ccccc34)c3ccccc3n2)cc1,99,11,0
Cc1cccc2nc(-c3ccc(-c4ccc(CN5CCN(c6cnccn6)CC5)cc4)s3)[nH]c12.O=C(O)C(F)(F)F,94,42,11
COc1ccccc1CCN1CCC(CN(C)Cc2ccc(O)c(Cl)c2)CC1,100,52,19
N#Cc1ccc2[nH]cc(CN3CCC4(CC3)CN(CCNCc3ccccc3)C(=O)O4)c2c1.O=C(O)C(F)(F)F,100,0,0
O=C(NC1CCC1)C1CCN(C(c2ccccc2)c2cc(F)cc(F)c2)CC1 (stereo not given),94,72,0
COCCN(C)CCCOc1cc2c(cc1OC)ncn2-c1cc(OCc2ccccc2C(F)(F)F)c(C(N)=O)s1.Cl,98,49,24
COc1ccc2ncc(Cl)c(CCN3C[C@H](CNCc4ccc5c(n4)NC(=O)CS5)[C@H](O)C3)c2n1.Cl,94,16,2
CCn1ccc2c(N3CCCCS3(=O)=O)cc(C(=O)N[C@@H](Cc3ccccc3)[C@H](O)CNC(C)(C)c3cccc(C(F)(F)F)c3)cc21,97,98,6
CCc1ccc(N2C(N)=NC(N)=NC2(C)C)cc1.Cl,94,0,51
COCCNCc1ccc(-c2ccc(CNC3CCN(Cc4ccccc4)CC3)cc2)cc1.O=C(O)C(F)(F)F,100,61,22
COc1ccc2ncc(F)c(CCN3CCC4(CC3)COC(c3cc5c(cn3)OCCO5)=N4)c2n1.O=C(O)C(=O)O,89,83,79
CCN1CCC(N(CCCCCCCCc2ccc(C(F)(F)F)cc2)C(=O)Cn2c(CCc3cccc(F)c3F)cc(=O)c3ccccc32)CC1.O=C(O)C(O)C(O)C(=O)O,88,65,89
Cl.O=C1COc2ccc(S(=O)(=O)N3CCC[C@@H]3CCN3CCC(c4c[nH]c5cnccc45)CC3)cc2N1,100,6,0
CCCOc1ccc(-c2nonc2NC(=O)c2ccccc2OC)cc1OCCC,98,82,23
Cc1nn(-c2ccccc2)c2nc(-c3ccccc3)cc(C(=O)N3CCOCC3)c12,93,67,6
O=C(/C=C/c1ccc(Cl)c(Cl)c1)NCCCCCN1CCC(CCNC(=O)c2snnc2-c2ccccc2)CC1,89,1,54
O=C(O)C(F)(F)F.O=[N+]([O-])c1cccc(CNCC2CCN(Cc3ccc(O)cc3)CC2)c1,98,5,8
Cc1cnc(C[S+]([O-])c2nc3cc(C(F)(F)F)ccc3[nH]2)cc1OCc1ccccc1 (stereo not given),93,76,0
